Most compounds without a hit are left out; they make up all but 2.4% or so of the library.
CHT allo act = allosteric activators of human choline transporter CHT | Q9GZV3 | CHT-expressing cells, membrane potential dye, choline EC20; stronger effect = higher value; LV-AA mutant CHT in HEK293 cells | B-score at 10 µM | 310,000 tested, 0.49% active | AID 488977;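 active = initial fluorescence not abnormally high and integrated response B-score, plate-corrected, over 3 SD above library mean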
Target sequence (Q9GZV3 whole entry, looked up): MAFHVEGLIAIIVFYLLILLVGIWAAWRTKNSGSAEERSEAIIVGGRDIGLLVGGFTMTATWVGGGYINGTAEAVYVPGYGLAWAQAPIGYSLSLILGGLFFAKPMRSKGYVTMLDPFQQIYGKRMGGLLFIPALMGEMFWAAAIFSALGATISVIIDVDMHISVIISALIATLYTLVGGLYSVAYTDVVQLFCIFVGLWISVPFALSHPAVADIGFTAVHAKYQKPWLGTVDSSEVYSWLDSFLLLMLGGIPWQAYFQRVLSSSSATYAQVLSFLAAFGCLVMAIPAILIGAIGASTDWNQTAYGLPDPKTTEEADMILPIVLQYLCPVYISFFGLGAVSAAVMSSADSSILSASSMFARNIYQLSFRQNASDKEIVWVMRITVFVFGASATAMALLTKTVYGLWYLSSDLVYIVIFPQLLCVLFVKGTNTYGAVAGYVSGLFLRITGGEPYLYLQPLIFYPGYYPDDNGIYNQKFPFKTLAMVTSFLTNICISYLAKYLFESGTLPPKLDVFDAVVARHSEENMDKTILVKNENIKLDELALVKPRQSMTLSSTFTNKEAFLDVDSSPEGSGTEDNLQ
TMEM16A act = mouse TMEM16A channel activation, primary screen. Q8BHY3. HEK293 TMEM16A/YFP-H148Q/I152L, iodide quench fluorescence; stronger effect = lower value. B-score at 10 µM. 340,000 tested, 0.3% active;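 active = fluorescence-ratio B-score plate-corrected deviation score at least 3 library SD below zero, with starting fluorescence score within 5 deviations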;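 also: channel opened by trigger with iodide after compound preincubation; score built on the fluorescence ratio of max minus min over baseline; more negative score means more quench and so TMEM16A activation or potentiation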
CHT block = human CHT choline transport inhibition; CHT-expressing cells, membrane potential dye, choline response; stronger effect = lower value; Q9GZV3; B-score at 10 µM; 310,000 tested, 0.86% active;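 active = B-score over 3 SD under the library average, and starting fluorescence ratio not unusually high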;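 also: choline stimulus applied at its EC90 after an EC20 pre-addition; B-score computed on integrated fluorescence ratio after choline addition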
TMEM16A inh = mouse TMEM16A channel inhibition, primary screen | Q8BHY3 | HEK293 TMEM16A/YFP iodide influx fluorescence, ionomycin | normalized B-score (activity score, 25-100; higher = stronger inhibition) at 10 µM | 310,000 tested, 1.2% active | AID 588511;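 active = ratio plate-corrected score three or more library SD toward inhibition, starting fluorescence score within five deviations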;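 also: score derived from kinetic fluorescence span divided by baseline fluorescence per well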
TMEM16A reconf = re-confirmation of mouse TMEM16A chloride channel inhibitors; 2,300 tested, 39% active; shares compounds with TMEM16A inh; HEK293 TMEM16A/YFP-H148Q, iodide quench fluorescence; ionomycin added to raise cell calcium; inhibition, % at 10 µM; AID 652189;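 active = mean duplicate percent inhibition, scaled so buffer wells are 0 and the reference blocker 100, over three buffer SD above buffer mean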
HEK293 Ca mobil = counter-screen for TMEM16A inhibitors: effect on calcium mobilization. calcium response (% of ionomycin), % at 10 µM. 2,300 tested, 2% active. TMEM16A/YFP HEK293, Fluo4 calcium mobilization. shares compounds with TMEM16A inh;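 active = duplicate-averaged calcium signal over 20% of the ionomycin maximum, relative to buffer baseline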;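 also: each well's signal is peak minus trough fluorescence divided by its pre-addition baseline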
Parental YFP cnt = counter-screen for TMEM16A inhibitors: effect in parental YFP-HEK293 cells | shares compounds with TMEM16A inh | YFP ratio F(max-min)/F0 at 10 µM | 2,300 tested, under 10 active | iodide YFP quench, ionomycin;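 active = yellow fluorescent protein signal ratio exceeding the buffer control mean by over 5 SD of those controls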;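 also: ratio is mean of duplicate wells from kinetic YFP trace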
ClC-1 rat inh = blocks the rat ClC-1 voltage-dependent chloride channel; ratio percent, % at 10 µM; shares compounds with TMEM16A inh; 2,300 tested, under 10 active; CHO ClC-1-YFP, iodide influx fluorescence quench; iodide control reads 0, buffer control 100;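 active = duplicate-mean ratio percent above the mean of iodide-only control wells, which defines zero, plus 5 of their SD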;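 also: higher percent means stronger block of ClC-1 iodide influx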
Each line names hits and unclear results; the compound was inactive in the other large screens (follow-up assays come after a bar, where shown).

COc1ccccc1NC(=O)Cc1ccc(-c2ccccc2)cc1	TMEM16A inh 25 | TMEM16A reconf inactive | HEK293 Ca mobil inactive | Parental YFP cnt inactive | ClC-1 rat inh inactive
Nc1c2c(nc3ccccc13)CCCC2=O	none
CC1=NN(c2ccccc2)C(=O)/C1=C\C=C1\N(C)c2ccccc2C1(C)C	none | TMEM16A reconf 30% | HEK293 Ca mobil inactive | Parental YFP cnt inactive | ClC-1 rat inh inactive
COc1ccccc1N1CCN(C2CCN(S(=O)(=O)c3ccc4ccccc4c3)CC2)CC1	none
O=C(Nc1cc([N+](=O)[O-])ccc1Cl)C(Sc1ccccc1)c1ccccc1 (configuration not stated)	none
COC(=O)Cc1ccc(NC(=S)Nc2ccc(N3CCOCC3)cc2)cc1	TMEM16A inh 25 | TMEM16A reconf inactive | HEK293 Ca mobil inactive | Parental YFP cnt inactive | ClC-1 rat inh inactive
O=C(CN1C(=O)NC(Cc2ccccc2)C1=O)Nc1ccc(F)c(F)c1F (configuration not stated)	none (no result: CHT allo act, CHT block, TMEM16A inh)
CC(C)(C)C1CCc2onc(C(=O)Nc3ccc(F)cc3F)c2C1 (configuration not stated)	TMEM16A inh 100 | TMEM16A reconf inactive | HEK293 Ca mobil inactive | Parental YFP cnt inactive | ClC-1 rat inh inactive
CCN(C(=O)CN1CCN(c2ccccc2O)CC1)c1c(N)n(Cc2ccccc2)c(=O)[nH]c1=O	none
CN(NS(=O)(=O)c1ccccc1)c1nc2ccccc2nc1C(F)(F)F	none
c1ccc(-c2nc(-n3nc4ccccc4n3)nc3ccccc23)cc1	TMEM16A inh 100 | TMEM16A reconf inactive | HEK293 Ca mobil inactive | Parental YFP cnt inactive | ClC-1 rat inh inactive
O=C(Nc1nc(-c2ccc(-c3ccccc3)cc2)cs1)C1CCCO1 (configuration not stated)	TMEM16A inh 100 | TMEM16A reconf inactive | HEK293 Ca mobil inactive | Parental YFP cnt inactive | ClC-1 rat inh inactive
COc1ccc(NC(=O)c2ccc(Cc3ccc(C)cc3)o2)cc1	TMEM16A inh 25 | TMEM16A reconf inactive | HEK293 Ca mobil inactive | Parental YFP cnt inactive | ClC-1 rat inh inactive
Cc1ccc(NC(=O)c2ccc(C)cc2)cc1	none
COCCN(C(=O)COC(=O)Cc1ccc(Cl)cc1Cl)c1c(N)n(Cc2ccccc2)c(=O)[nH]c1=O	none
COc1ccc(NC(=O)c2ccc3nccnc3c2)cc1	TMEM16A inh 100 | TMEM16A reconf inactive | HEK293 Ca mobil inactive | Parental YFP cnt inactive | ClC-1 rat inh inactive
CCCCn1cnc2c(SCc3ccccn3)nc(N)nc21	none (no result: CHT allo act, CHT block, TMEM16A inh)
O=C(OCn1nnc2ccccc2c1=O)c1ccc(S(=O)(=O)N2CCOCC2)cc1	none
Cn1c(Cc2ccccc2)nnc1SCC(=O)NC1CCCC1	TMEM16A inh 100 | TMEM16A reconf inactive | HEK293 Ca mobil inactive | Parental YFP cnt inactive | ClC-1 rat inh inactive
CCc1nnc(NC(=O)CCN2C(=O)C3CCCCC3C2=O)s1 (configuration not stated)	none
O=C1N(Cc2cccc(Cl)c2)C[C@@H]2C[C@@H](c3cccc4ncccc34)N3CCC[C@@]123	none
Cc1cc(C(=O)OCC(=O)Nc2cccc(S(=O)(=O)N(C)C)c2)c2ccccc2n1	none | TMEM16A reconf inactive | HEK293 Ca mobil inactive | Parental YFP cnt inactive | ClC-1 rat inh inactive
O=C(Nc1ccc2oc(-c3ccccc3F)nc2c1)c1ccc2c(c1)OCCO2	TMEM16A inh 100 | TMEM16A reconf 17% | HEK293 Ca mobil inactive | Parental YFP cnt inactive | ClC-1 rat inh inactive
CCn1cc(C(=O)N(C)c2ccc(OC)cc2)c2cc(OC)c(OC)cc2c1=O	none

Source: PubChem BioAssay (Johns Hopkins Ion Channel Center)
